Assay results from paper PMC5540273 (PLoS ONE, 2017).

What was measured:
Details in all cases: concentration: 1 μM, replicates: in singlicate; n = 1
[1] = tested on: JAK1(JH2domain-pseudokinase)
[2] = tested on: JAK2(JH1domain-catalytic)
[3] = tested on: JAK3(JH1domain-catalytic)
JNK1 = tested on: T1, JNK1
T1 construct: gene MAPK8

JNK2 = tested on: T2, JNK2
T2 construct: gene MAPK9

JNK3 = tested on: T3, JNK3
T3 construct: gene MAPK10

KIT-autoinhibited = tested on: KIT-autoinhibited
KIT = tested on: KIT
LATS1 = tested on: LATS1
LATS2 = tested on: LATS2
LCK = tested on: LCK
LIMK1 = tested on: LIMK1
LIMK2 = tested on: LIMK2
LKB1 = tested on: T4, LKB1
T4 construct: gene STK11

LOK = tested on: T5, LOK
T5 construct: gene STK10

LRRK2 = tested on: LRRK2
LTK = tested on: LTK
LYN = tested on: LYN
LZK = tested on: T6, LZK
T6 construct: gene MAP3K13

MAK = tested on: MAK
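Further: KINOMEscan kinase panel screen.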

Cc1cccc(NC(=O)Nc2ccc(Oc3ncnc4ccn(C)c34)cc2)c1
%Inh [1]: 30% | %Inh [2]: 0% | %Inh [3]: 9% | %Inh (JNK1): 9% | %Inh (JNK2): 0% | %Inh (JNK3): 0% | %Inh (KIT-autoinhibited): 97% | %Inh (KIT): 100% | %Inh (LATS1): 5% | %Inh (LATS2): 0% | %Inh (LCK): 0% | %Inh (LIMK1): 7% | %Inh (LIMK2): 0% | %Inh (LKB1): 42% | %Inh (LOK): 86% | %Inh (LRRK2): 0% | %Inh (LTK): 17% | %Inh (LYN): 7% | %Inh (LZK): 0% | %Inh (MAK): 0%

NCCCC(NC(=O)c1cc(Br)c(-c2ccnc3[nH]ccc23)s1)c1ccccc1.O=C(O)C(F)(F)F.O=C(O)C(F)(F)F (centres unmarked) [GSK1287544]
%Inh [1]: 0% | %Inh [2]: 91.3% | %Inh [3]: 87% | %Inh (JNK1): 36% | %Inh (JNK2): 22% | %Inh (JNK3): 19% | %Inh (KIT-autoinhibited): 0% | %Inh (KIT): 22% | %Inh (LATS1): 66% | %Inh (LATS2): 89% | %Inh (LCK): 9% | %Inh (LIMK1): 6% | %Inh (LIMK2): 6% | %Inh (LKB1): 0% | %Inh (LOK): 0% | %Inh (LRRK2): 42% | %Inh (LTK): 0% | %Inh (LYN): 0% | %Inh (LZK): 0% | %Inh (MAK): 34%

C[C@@H](Oc1cc(-n2cnc3cc(-c4ccnc(NCCS(C)(=O)=O)c4)ccc32)sc1C(N)=O)c1ccccc1Cl [GSK907232]
%Inh [1]: 0% | %Inh [2]: 50% | %Inh [3]: 66% | %Inh (JNK1): 0% | %Inh (JNK2): 10% | %Inh (JNK3): 1% | %Inh (KIT-autoinhibited): 0% | %Inh (KIT): 80% | %Inh (LATS1): 0% | %Inh (LATS2): 0% | %Inh (LCK): 67% | %Inh (LIMK1): 0% | %Inh (LIMK2): 4% | %Inh (LKB1): 0% | %Inh (LOK): 99.1% | %Inh (LRRK2): 44% | %Inh (LTK): 0% | %Inh (LYN): 0% | %Inh (LZK): 0% | %Inh (MAK): 0%

CC(C)c1nc(-c2cccc(NS(=O)(=O)c3c(F)cccc3F)c2F)c(-c2ccnc(Nc3ccc(N4CCOCC4)nc3)n2)s1 [GSK2008607]
%Inh [1]: 0% | %Inh [2]: 91.2% | %Inh [3]: 99.6% | %Inh (JNK1): 3% | %Inh (JNK2): 40% | %Inh (JNK3): 15% | %Inh (KIT-autoinhibited): 0% | %Inh (KIT): 99.9% | %Inh (LATS1): 0% | %Inh (LATS2): 11% | %Inh (LCK): 99.8% | %Inh (LIMK1): 99.9% | %Inh (LIMK2): 100% | %Inh (LKB1): 9% | %Inh (LOK): 99.8% | %Inh (LRRK2): 0% | %Inh (LTK): 0% | %Inh (LYN): 98.5% | %Inh (LZK): 95.8% | %Inh (MAK): 100%

CCS(=O)(=O)c1ccc(OC)c(Nc2nccc(-c3c(-c4cccc(NC(=O)c5c(F)cccc5F)c4)nn4ncccc34)n2)c1 [GSK326180]
%Inh [1]: 0% | %Inh [2]: 0% | %Inh [3]: 0% | %Inh (JNK1): 32% | %Inh (JNK2): 68% | %Inh (JNK3): 46% | %Inh (KIT-autoinhibited): 0% | %Inh (KIT): 32% | %Inh (LATS1): 0% | %Inh (LATS2): 2% | %Inh (LCK): 56% | %Inh (LIMK1): 23% | %Inh (LIMK2): 3% | %Inh (LKB1): 0% | %Inh (LOK): 92.1% | %Inh (LRRK2): 0% | %Inh (LTK): 19% | %Inh (LYN): 30% | %Inh (LZK): 0% | %Inh (MAK): 15%

COc1cc(Nc2nccc(N3CCC(NC(=O)c4cc5ccccc5s4)C3)n2)cc(OC)c1OC (centres unmarked) [GSK1379760]
%Inh [1]: 0% | %Inh [2]: 76% | %Inh [3]: 0% | %Inh (JNK1): 17% | %Inh (JNK2): 16% | %Inh (JNK3): 23% | %Inh (KIT-autoinhibited): 0% | %Inh (KIT): 36% | %Inh (LATS1): 57% | %Inh (LATS2): 5% | %Inh (LCK): 29% | %Inh (LIMK1): 17% | %Inh (LIMK2): 24% | %Inh (LKB1): 14% | %Inh (LOK): 84% | %Inh (LRRK2): 0% | %Inh (LTK): 13% | %Inh (LYN): 31% | %Inh (LZK): 30% | %Inh (MAK): 23%

CN(c1ccc(NC(=O)Nc2cc(C(F)(F)F)ccc2F)cc1)c1ccnc(Nc2ccc(S(N)(=O)=O)cc2)n1 [GW809893]
%Inh [1]: 16% | %Inh [2]: 94.7% | %Inh [3]: 51% | %Inh (JNK1): 8% | %Inh (JNK2): 51% | %Inh (JNK3): 0% | %Inh (KIT-autoinhibited): 16% | %Inh (KIT): 99.5% | %Inh (LATS1): 0% | %Inh (LATS2): 0% | %Inh (LCK): 99.6% | %Inh (LIMK1): 89% | %Inh (LIMK2): 84% | %Inh (LKB1): 0% | %Inh (LOK): 100% | %Inh (LRRK2): 72% | %Inh (LTK): 95.7% | %Inh (LYN): 96.4% | %Inh (LZK): 0% | %Inh (MAK): 95.7%

O=c1[nH]cc(-c2ccc(N3CCOCC3)cc2)c2sc(-c3cn[nH]c3)cc12 [GSK2276055]
%Inh [1]: 77% | %Inh [2]: 100% | %Inh [3]: 39% | %Inh (JNK1): 24% | %Inh (JNK2): 14% | %Inh (JNK3): 10% | %Inh (KIT-autoinhibited): 22% | %Inh (KIT): 76% | %Inh (LATS1): 0% | %Inh (LATS2): 62% | %Inh (LCK): 9% | %Inh (LIMK1): 0% | %Inh (LIMK2): 0% | %Inh (LKB1): 0% | %Inh (LOK): 0% | %Inh (LRRK2): 0% | %Inh (LTK): 5% | %Inh (LYN): 0% | %Inh (LZK): 0% | %Inh (MAK): 30%

CSc1cccc2c(-c3ccncn3)c(-c3ccc(F)cc3)nn12 [GW514786]
%Inh [1]: 9% | %Inh [2]: 9% | %Inh [3]: 0% | %Inh (JNK1): 24% | %Inh (JNK2): 71% | %Inh (JNK3): 75% | %Inh (KIT-autoinhibited): 0% | %Inh (KIT): 0% | %Inh (LATS1): 0% | %Inh (LATS2): 16% | %Inh (LCK): 20% | %Inh (LIMK1): 11% | %Inh (LIMK2): 0% | %Inh (LKB1): 0% | %Inh (LOK): 0% | %Inh (LRRK2): 34% | %Inh (LTK): 0% | %Inh (LYN): 0% | %Inh (LZK): 20% | %Inh (MAK): 0%

CN1CCN(Cc2cccc(-c3ccc4c(Nc5ccc(Oc6ccccc6)cc5)ccnc4c3)c2)CC1 [GW578342]
%Inh [1]: 0% | %Inh [2]: 0% | %Inh [3]: 0% | %Inh (JNK1): 0% | %Inh (JNK2): 0% | %Inh (JNK3): 0% | %Inh (KIT-autoinhibited): 11% | %Inh (KIT): 93.7% | %Inh (LATS1): 10% | %Inh (LATS2): 0% | %Inh (LCK): 95.2% | %Inh (LIMK1): 0% | %Inh (LIMK2): 0% | %Inh (LKB1): 12% | %Inh (LOK): 21% | %Inh (LRRK2): 0% | %Inh (LTK): 38% | %Inh (LYN): 58% | %Inh (LZK): 0% | %Inh (MAK): 27%
